Data from the supplement of paper PMC11732987, “Enantioselective OTUD7B fragment discovery through chemoproteomics screening and high-throughput optimisation” (Communications Chemistry, 2025).

Key:
Assay in all cases: log2 ratio of Biotin-Ahx-Ub-VS probe labelling (fragment/DMSO); higher = less target engagement (more negative = stronger competition), active = hit call of the paper (q ≤ 0.05, log2 ratio ≤ -1)
Conditions in all cases: compound concentration: 200 uM; treatment time: 3 h
USP42 = target: T1, USP42 (UniProt Q9H9J4)
T1 sequence (whole entry): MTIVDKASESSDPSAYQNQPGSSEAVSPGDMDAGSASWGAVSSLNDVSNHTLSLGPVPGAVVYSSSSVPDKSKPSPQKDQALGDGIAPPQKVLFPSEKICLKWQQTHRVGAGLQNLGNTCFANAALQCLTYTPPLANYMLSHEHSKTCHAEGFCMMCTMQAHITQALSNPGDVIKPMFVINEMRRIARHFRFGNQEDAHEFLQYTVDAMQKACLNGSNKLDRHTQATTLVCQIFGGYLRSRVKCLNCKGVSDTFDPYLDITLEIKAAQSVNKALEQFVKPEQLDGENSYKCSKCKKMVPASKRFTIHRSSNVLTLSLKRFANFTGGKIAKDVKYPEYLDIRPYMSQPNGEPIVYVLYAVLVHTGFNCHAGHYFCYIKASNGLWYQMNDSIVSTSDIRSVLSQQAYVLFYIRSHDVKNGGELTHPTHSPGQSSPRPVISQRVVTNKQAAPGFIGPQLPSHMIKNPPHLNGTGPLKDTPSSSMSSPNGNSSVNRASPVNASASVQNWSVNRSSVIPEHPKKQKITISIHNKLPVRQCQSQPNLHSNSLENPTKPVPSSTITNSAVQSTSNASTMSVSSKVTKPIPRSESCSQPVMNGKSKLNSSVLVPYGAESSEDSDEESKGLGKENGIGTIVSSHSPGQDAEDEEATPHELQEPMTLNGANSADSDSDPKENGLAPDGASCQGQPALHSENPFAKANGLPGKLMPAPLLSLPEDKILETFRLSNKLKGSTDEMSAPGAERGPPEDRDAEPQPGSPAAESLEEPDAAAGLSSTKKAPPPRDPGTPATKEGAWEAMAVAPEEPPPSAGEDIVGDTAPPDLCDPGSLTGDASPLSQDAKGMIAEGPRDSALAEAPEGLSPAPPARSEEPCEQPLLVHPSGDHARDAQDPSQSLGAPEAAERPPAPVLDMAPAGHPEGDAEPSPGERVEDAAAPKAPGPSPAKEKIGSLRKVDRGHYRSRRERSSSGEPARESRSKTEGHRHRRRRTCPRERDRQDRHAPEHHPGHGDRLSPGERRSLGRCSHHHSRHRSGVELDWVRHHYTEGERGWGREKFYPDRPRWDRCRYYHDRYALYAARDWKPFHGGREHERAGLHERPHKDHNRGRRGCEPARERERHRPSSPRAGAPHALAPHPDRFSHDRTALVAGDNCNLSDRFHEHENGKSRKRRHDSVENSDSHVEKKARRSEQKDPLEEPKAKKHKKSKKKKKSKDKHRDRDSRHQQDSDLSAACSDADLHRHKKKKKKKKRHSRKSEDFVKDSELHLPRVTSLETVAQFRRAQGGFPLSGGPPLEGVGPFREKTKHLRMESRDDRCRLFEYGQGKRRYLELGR
Summary of the method: (§1)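 Fragment (200 µM) or vehicle was incubated for 3 h with triplicate HEK293T lysate samples of 495 µg, which were then treated with Biotin-Ahx-Ub-VS at 0.5 µM final for 1 h. Labelled DUBs were enriched on NeutrAvidin, digested with LysC and trypsin, and analysed by diaPASEF LC-MS/MS. Values are average log2 fragment/vehicle ratios from an unpaired t-test on global-median-normalised Spectronaut label-free quantities, using proteins with ≥2 unique peptides.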

USP46 = USP46 (UniProt P62068)
Chain of USP46 (P62068 whole entry): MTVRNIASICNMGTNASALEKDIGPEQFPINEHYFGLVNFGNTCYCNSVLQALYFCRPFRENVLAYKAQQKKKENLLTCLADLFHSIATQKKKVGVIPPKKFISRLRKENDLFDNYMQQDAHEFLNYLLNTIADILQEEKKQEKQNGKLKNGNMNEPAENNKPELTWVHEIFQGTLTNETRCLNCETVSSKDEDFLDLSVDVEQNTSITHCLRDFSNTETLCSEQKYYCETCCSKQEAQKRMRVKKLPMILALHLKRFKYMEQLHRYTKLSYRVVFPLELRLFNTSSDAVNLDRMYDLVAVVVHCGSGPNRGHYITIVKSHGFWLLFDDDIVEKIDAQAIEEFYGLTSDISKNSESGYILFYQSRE
Summary of the method: as §1

USP47 = target: T2, USP47 (UniProt Q96K76)
T2 sequence (whole entry): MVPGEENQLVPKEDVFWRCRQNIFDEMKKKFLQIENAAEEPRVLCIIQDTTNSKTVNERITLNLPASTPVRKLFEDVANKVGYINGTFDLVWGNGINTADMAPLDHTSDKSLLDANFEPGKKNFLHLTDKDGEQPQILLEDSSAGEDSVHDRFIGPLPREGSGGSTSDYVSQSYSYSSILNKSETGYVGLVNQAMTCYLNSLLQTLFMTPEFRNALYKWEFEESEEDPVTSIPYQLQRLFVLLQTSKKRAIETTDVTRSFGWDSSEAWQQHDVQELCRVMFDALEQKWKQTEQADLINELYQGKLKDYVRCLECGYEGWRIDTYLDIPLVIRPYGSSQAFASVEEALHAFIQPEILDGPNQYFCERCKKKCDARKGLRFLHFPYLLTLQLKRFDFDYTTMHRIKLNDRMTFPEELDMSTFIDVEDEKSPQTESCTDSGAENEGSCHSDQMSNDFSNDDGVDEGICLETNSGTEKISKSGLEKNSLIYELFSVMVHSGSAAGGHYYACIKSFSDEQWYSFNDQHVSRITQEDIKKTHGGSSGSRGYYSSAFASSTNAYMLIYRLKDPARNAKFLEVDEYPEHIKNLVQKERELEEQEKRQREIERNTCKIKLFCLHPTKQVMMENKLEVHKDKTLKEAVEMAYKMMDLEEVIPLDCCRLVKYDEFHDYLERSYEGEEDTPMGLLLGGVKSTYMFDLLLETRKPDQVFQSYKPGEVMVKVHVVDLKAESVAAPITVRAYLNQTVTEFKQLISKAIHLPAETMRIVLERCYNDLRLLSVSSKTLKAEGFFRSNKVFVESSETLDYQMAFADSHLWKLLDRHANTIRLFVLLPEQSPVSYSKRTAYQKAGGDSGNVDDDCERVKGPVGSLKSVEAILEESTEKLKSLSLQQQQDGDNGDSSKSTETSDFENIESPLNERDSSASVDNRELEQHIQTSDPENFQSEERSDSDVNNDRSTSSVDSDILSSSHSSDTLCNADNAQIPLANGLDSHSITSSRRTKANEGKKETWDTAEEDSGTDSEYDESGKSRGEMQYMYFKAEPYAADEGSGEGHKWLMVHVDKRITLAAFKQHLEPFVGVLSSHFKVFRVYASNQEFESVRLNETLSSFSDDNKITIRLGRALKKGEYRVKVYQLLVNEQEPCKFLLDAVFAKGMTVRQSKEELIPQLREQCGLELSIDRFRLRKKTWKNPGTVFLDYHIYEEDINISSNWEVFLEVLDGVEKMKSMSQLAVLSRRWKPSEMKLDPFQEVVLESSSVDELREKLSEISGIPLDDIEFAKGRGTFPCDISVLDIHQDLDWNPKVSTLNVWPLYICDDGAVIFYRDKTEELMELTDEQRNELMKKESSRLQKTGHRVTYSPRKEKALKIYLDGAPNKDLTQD
Summary of the method: as §1

USP48 = target: T3, USP48 (UniProt Q86UV5)
T3 sequence (whole entry): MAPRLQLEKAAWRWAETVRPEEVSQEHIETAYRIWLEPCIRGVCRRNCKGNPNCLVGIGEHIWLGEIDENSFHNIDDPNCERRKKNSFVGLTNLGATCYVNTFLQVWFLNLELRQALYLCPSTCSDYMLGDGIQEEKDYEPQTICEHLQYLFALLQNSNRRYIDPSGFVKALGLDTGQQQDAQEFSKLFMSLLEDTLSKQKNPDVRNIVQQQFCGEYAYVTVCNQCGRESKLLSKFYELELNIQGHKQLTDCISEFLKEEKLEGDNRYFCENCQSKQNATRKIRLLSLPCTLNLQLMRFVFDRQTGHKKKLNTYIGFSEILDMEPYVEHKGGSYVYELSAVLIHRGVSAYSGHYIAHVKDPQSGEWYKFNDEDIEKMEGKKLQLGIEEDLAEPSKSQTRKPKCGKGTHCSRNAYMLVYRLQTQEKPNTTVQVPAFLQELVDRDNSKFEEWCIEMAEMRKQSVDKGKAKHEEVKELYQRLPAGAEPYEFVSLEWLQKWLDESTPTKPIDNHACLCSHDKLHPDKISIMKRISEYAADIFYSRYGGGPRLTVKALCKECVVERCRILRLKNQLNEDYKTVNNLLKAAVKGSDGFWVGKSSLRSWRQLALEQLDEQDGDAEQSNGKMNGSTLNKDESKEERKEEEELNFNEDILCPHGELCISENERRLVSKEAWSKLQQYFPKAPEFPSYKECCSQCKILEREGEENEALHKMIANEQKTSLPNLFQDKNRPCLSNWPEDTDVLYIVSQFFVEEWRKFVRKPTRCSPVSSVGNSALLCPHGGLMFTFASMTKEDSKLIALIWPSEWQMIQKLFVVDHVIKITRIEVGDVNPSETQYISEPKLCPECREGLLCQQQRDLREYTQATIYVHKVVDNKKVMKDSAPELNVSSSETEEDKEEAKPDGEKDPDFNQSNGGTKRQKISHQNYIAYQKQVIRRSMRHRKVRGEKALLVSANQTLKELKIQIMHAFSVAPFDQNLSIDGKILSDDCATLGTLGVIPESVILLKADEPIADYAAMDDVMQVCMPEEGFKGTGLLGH
Summary of the method: as §1

USP5 = target: T4, USP5 (UniProt P45974)
T4 sequence (whole entry): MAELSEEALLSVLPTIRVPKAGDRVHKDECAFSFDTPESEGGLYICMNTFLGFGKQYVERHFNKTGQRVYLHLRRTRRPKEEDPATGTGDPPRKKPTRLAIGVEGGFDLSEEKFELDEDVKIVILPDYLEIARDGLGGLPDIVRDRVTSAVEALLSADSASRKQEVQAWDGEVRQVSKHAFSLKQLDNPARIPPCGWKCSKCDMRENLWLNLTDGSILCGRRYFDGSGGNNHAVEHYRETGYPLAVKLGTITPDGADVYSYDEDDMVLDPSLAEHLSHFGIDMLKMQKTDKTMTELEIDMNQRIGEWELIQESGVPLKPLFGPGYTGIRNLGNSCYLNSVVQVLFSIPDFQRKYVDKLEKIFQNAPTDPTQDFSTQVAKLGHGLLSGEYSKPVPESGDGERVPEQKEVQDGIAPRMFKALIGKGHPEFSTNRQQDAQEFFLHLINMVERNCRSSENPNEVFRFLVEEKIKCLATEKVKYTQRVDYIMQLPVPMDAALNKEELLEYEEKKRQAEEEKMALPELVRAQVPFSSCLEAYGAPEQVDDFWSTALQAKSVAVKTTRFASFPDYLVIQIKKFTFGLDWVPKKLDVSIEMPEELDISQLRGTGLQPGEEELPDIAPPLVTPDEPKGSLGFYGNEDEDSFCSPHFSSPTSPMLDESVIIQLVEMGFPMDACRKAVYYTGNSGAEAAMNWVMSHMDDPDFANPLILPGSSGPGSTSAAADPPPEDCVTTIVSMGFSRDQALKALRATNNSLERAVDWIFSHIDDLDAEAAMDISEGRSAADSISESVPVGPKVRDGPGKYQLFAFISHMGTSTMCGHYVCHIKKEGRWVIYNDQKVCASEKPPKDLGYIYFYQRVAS
Summary of the method: as §1

USP54 = USP54 (UniProt Q70EL1)
Chain of USP54 (Q70EL1 whole entry): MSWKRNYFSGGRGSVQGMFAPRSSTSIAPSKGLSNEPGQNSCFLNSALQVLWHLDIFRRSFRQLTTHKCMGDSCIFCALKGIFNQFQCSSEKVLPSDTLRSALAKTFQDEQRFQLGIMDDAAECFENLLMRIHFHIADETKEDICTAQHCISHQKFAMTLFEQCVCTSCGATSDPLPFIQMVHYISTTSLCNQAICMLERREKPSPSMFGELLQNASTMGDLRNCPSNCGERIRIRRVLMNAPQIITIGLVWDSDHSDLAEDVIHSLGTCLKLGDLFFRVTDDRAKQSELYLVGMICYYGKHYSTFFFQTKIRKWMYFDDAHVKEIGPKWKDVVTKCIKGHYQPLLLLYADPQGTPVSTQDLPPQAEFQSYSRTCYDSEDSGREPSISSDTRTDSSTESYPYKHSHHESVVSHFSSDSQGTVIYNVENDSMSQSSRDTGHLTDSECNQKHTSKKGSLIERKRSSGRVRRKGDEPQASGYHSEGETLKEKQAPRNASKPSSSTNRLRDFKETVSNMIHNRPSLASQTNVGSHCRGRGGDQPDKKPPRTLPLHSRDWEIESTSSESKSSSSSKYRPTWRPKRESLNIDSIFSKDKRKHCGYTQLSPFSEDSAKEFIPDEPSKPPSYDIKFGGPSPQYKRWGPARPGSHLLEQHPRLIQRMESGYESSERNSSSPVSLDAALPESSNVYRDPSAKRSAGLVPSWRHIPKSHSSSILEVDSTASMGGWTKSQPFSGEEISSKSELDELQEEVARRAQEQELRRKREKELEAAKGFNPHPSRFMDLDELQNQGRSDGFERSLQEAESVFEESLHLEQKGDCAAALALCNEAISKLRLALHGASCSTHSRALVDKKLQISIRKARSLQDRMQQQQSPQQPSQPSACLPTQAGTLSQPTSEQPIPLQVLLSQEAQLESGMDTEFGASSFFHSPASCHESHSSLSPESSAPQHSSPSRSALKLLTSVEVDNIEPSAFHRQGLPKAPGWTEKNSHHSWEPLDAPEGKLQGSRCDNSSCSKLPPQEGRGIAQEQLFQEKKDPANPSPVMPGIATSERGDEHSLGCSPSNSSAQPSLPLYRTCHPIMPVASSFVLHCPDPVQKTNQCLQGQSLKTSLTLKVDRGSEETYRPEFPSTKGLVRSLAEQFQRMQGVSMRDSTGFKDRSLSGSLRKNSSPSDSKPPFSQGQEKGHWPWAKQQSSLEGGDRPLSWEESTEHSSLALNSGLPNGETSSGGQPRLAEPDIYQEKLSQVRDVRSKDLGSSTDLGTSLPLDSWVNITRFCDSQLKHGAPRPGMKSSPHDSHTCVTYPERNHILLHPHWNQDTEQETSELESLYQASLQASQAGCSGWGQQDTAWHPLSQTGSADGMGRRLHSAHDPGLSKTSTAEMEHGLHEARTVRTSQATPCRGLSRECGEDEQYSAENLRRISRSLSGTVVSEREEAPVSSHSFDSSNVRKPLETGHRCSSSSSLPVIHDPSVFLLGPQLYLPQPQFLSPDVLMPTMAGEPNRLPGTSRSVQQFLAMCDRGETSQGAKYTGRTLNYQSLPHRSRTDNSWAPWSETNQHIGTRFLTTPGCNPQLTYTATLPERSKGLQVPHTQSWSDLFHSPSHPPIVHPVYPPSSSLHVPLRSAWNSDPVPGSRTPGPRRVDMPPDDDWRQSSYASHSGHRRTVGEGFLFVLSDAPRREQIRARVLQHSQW
Summary of the method: as §1

USP7 = USP7 (UniProt Q93009)
Chain of USP7 (Q93009 whole entry, looked up): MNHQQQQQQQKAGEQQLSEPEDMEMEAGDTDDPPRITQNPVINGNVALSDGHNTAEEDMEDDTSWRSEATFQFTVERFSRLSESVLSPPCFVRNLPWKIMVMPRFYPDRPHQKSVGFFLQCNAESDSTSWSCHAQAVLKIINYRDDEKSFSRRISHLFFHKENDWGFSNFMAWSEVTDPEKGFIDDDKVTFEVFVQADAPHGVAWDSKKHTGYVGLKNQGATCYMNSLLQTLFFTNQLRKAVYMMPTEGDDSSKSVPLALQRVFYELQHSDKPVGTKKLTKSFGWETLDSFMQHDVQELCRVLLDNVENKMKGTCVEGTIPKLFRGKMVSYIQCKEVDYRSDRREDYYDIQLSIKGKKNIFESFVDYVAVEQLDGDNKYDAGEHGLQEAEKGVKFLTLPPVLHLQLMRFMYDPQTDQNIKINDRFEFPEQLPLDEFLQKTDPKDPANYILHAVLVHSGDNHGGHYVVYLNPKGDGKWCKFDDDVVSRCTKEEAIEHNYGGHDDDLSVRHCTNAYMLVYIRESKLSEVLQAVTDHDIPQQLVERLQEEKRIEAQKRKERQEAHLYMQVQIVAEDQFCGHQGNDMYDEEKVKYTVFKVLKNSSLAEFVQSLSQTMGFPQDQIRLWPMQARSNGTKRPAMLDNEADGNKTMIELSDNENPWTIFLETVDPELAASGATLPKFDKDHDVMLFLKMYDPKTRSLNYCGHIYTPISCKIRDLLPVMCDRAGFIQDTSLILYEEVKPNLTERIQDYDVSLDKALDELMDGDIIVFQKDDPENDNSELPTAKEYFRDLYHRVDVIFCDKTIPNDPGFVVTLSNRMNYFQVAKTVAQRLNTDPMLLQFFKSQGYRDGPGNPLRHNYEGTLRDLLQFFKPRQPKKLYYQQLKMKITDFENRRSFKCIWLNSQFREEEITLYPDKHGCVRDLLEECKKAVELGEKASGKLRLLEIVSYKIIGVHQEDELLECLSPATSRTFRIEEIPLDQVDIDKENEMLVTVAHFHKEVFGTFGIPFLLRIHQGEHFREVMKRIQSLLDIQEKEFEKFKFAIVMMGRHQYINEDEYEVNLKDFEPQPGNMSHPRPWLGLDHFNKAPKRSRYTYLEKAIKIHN
Summary of the method: as §1

USP8 = target: T5, USP8 (UniProt P40818)
T5 sequence (whole entry): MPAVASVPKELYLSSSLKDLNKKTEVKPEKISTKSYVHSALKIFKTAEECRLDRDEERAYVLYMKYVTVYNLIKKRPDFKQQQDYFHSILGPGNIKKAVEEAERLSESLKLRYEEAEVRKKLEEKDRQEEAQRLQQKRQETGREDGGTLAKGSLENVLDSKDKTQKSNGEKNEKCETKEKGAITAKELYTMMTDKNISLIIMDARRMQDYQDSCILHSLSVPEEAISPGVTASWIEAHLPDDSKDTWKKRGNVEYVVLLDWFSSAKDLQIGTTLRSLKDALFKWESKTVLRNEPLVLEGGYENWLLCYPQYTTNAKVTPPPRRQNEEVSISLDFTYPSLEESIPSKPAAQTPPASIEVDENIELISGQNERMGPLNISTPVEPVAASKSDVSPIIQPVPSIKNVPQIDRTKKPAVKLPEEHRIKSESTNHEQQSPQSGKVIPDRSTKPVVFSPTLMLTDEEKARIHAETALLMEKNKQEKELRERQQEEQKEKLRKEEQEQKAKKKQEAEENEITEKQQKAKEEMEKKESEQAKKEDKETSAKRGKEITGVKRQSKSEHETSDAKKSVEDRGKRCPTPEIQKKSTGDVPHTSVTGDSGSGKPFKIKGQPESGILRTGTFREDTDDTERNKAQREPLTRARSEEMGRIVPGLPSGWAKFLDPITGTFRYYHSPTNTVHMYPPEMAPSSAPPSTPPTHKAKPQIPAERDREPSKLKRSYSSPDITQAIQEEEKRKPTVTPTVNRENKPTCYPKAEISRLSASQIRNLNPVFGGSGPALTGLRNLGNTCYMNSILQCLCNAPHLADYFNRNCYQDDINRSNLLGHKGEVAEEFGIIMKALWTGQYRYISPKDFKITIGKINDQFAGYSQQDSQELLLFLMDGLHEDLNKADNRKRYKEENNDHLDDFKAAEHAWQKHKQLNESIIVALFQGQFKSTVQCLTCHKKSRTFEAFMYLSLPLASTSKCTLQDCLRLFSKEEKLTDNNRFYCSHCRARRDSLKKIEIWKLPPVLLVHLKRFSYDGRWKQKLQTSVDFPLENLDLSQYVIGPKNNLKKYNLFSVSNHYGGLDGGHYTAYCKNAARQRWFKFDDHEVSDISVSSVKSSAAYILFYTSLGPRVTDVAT
Summary of the method: as §1

USP9X = USP9X (UniProt Q93008)
Summary of the method: as §1

UniProt O00487 = target: UniProt O00487
Chain of UniProt O00487 (O00487 whole entry): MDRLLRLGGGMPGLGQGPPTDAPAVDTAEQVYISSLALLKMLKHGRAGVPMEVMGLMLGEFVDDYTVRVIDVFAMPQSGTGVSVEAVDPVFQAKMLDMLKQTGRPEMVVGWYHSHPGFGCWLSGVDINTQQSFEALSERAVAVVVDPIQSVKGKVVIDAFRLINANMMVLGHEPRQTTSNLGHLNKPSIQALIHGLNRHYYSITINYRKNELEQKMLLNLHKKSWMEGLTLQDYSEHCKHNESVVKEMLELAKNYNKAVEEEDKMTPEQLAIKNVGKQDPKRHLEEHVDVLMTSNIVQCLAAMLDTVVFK
Summary of the method: as §1

Measured: log2 ratio of Biotin-Ahx-Ub-VS probe labelling

N#Cc1ccccc1N1CCN(C(=O)CCl)CC1
active: USP7 -1.73
inactive: USP42 0.456 | USP46 -0.871 | USP47 -0.514 | USP48 -1.04 | USP5 -0.123 | USP54 1.03 | USP8 -0.729 | USP9X -0.651 | UniProt O00487 0.0611
